The panel holds about 83,000 compounds, 20% with a hit somewhere; the sample as a whole holds those more often.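 Cells were grown in 96-well plates and exposed to the test compound at a single concentration for 48 hours; results are reported as percent growth, with values below 10 considered active.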 Unmarked numbers belong to inactive results. Active and inactive are the calls of the source.
Columns and labels:
Test in all cases: NCI-60 one-dose screen, 48 h (100 = growth as untreated, 0 = no growth, -100 = all killed)
Details in all cases: 10 µM unless noted
[1] = system: NCI-H23 lung
[2] = system: NCI-H226 lung
[3] = system: HOP-62 NSCLC
[4] = system: NCI-H460 lung
[5] = system: HOP-92 NSCLC
[6] = system: NCI-H522 lung
[7] = system: A549/ATCC NSCLC
[8] = system: 786-0 renal
[9] = system: DU-145 prostate
[10] = system: K-562 leukemia
[11] = system: MALME-3M melanoma
[12] = system: MDA-MB-231 breast
[13] = system: RXF 393 renal
[14] = system: SF-268 CNS
[15] = system: SF-295 CNS
[16] = system: SF-539 CNS
[17] = system: UACC-257 melanoma
[18] = system: M14 melanoma
[19] = system: NCI-H322M lung
[20] = system: COLO 205 colon

COc1ccc(C2CC(c3cnccn3)=NN2)cc1OC (stereo not drawn)
growth [1]: 101% | growth [2]: 98.8% | growth [3]: 111% | growth [4]: 108% | growth [5]: 68.3% | growth [6]: 67% | growth [7]: 90.4% | growth [8]: 92% | growth [9]: 104% | growth [10]: 60.9% | growth [11]: 95.4% | growth [12]: 106% | growth [13]: 100% | growth [14]: 103% | growth [15]: 104% | growth [16]: 111% | growth [17]: 106% | growth [18]: 89.5%

Cc1nc2ccccc2c(/C=C/c2ccc(Cl)cc2)c1C(=O)/C=C/c1ccc(Cl)cc1
growth [1]: -19.7% (active) | growth [2]: -40.6% (active) | growth [19]: 5.27% (active) | growth [3]: -7.32% (active) | growth [4]: -76.3% (active) | growth [5]: -59.9% (active) | growth [6]: -14.6% (active) | growth [7]: 56.9% | growth [20]: -24.5% (active) | growth [9]: -70.5% (active) | growth [10]: 2% (active) | growth [11]: -54.1% (active) | growth [12]: -34.1% (active) | growth [13]: -72.4% (active) | growth [14]: 25.8% | growth [15]: -65.6% (active) | growth [16]: -88.4% (active) | growth [17]: -17.2% (active)

Cc1nc(-c2ccccc2)cc2c(O)c(C(=O)N/N=C/c3ccc(N(C)C)cc3)[nH]c(=O)c12
growth [1]: 78.1% | growth [2]: 107% | growth [3]: 77.3% | growth [4]: 94.9% | growth [5]: 32% | growth [6]: 72.7% | growth [7]: 40.5% | growth [8]: 79.2% | growth [20]: 109% | growth [9]: 75.1% | growth [10]: 62.6% | growth [11]: 98.2% | growth [12]: 71.7% | growth [14]: 81.7% | growth [15]: 94.1% | growth [16]: 69.7% | growth [17]: 106%

CCOC(=O)C(O)C(O)(c1ccccc1)c1ccccc1 (stereo not drawn)
growth [1]: 102% | growth [2]: 90.2% | growth [3]: 97% | growth [4]: 110% | growth [5]: 113% | growth [6]: 92.8% | growth [7]: 95.6% | growth [8]: 102% | growth [10]: 98% | growth [11]: 103% | growth [12]: 94.4% | growth [13]: 113% | growth [14]: 95.4% | growth [15]: 95.6% | growth [16]: 94.5% | growth [17]: 106% | growth [18]: 101%

Cc1cccc(-c2cc(O)c(C(=O)N3CCOCC3)s2)c1
growth [1]: 55.2% | growth [2]: 68% | growth [3]: 38.3% | growth [4]: 17.7% | growth [5]: 73.7% | growth [6]: 0.179% (active) | growth [7]: 37.7% | growth [8]: 51.4% | growth [20]: 94.9% | growth [9]: 60.3% | growth [11]: 52.6% | growth [12]: 56.7% | growth [13]: 62.9% | growth [14]: 57.1% | growth [15]: 37.9% | growth [16]: 33.6% | growth [17]: 52.8%

CCCCCCCC/C=C\CCCCCCCC(=O)Oc1cccc2cccnc12
growth [1]: 105% | growth [2]: 97% | growth [3]: 96.4% | growth [4]: 96.1% | growth [5]: 236% | growth [6]: 71% | growth [7]: 101% | growth [8]: 105% | growth [9]: 78.5% | growth [10]: 73.9% | growth [11]: 117% | growth [12]: 106% | growth [13]: 47.6% | growth [14]: 90.8% | growth [16]: 102% | growth [17]: 2.81% (active) | growth [18]: 90.3%

CC(=O)Nc1ccc(C(=O)/C=C/c2ccccc2)cc1
growth [1]: 96.1% | growth [2]: 83.5% | growth [3]: 101% | growth [4]: 98.3% | growth [5]: 47.8% | growth [6]: 53% | growth [7]: 76.3% | growth [8]: 58.3% | growth [20]: 102% | growth [9]: 89.8% | growth [10]: 79.9% | growth [11]: 104% | growth [12]: 93.2% | growth [13]: 97.4% | growth [14]: 85.4% | growth [15]: 104% | growth [16]: 96.6% | growth [17]: 70.3%

Fc1ccc(Nc2nc3nonc3nc2Nc2ccc(F)cc2)cc1
growth [1]: 2.78% (active) | growth [2]: 14.9% | growth [19]: 1.32% (active) | growth [3]: -5.63% (active) | growth [4]: 1.64% (active) | growth [5]: -30.5% (active) | growth [6]: -23.9% (active) | growth [7]: 6.26% (active) | growth [20]: -80.2% (active) | growth [9]: 23.8% | growth [10]: 9% (active) | growth [11]: 1.97% (active) | growth [12]: -20.5% (active) | growth [13]: 9.9% (active) | growth [14]: 18.5% | growth [15]: -20.7% (active) | growth [16]: -7.76% (active) | growth [17]: -13.5% (active)

Cc1cc(N2CCCCC2)nc(N(CCNc2ccnc3cc(Cl)ccc23)Cc2ccccn2)n1
growth [1]: 53.7% | growth [2]: 63.5% | growth [3]: 55.6% | growth [4]: 41.5% | growth [5]: 30.6% | growth [6]: 56.3% | growth [7]: 53.9% | growth [8]: 45.3% | growth [9]: 61.9% | growth [10]: 7.83% (active) | growth [11]: 74.1% | growth [12]: 49.6% | growth [13]: 30.7% | growth [14]: 71.8% | growth [15]: 21.5% | growth [16]: 39.2% | growth [17]: 66.9% | growth [18]: 45%

Source: PubChem BioAssay (NCI)
